Experimental data reported in PubChem BioAssay AID2517 (National Center for Advancing Translational Sciences (NCATS), 2010).
Where “and” joins values, the source holds several entries; their conditions need not be identical. Equal values may be shown once. Among all 350,000 compounds or so, about 1,200 (0.34%) were called active. Not shown: some 3% with an inconclusive outcome. Calls follow the shape of the dose curve; as a rule, active = well fitted inhibition curve with a large enough effect; inconclusive = small, poorly fitted or top-dose-only effect; inactive = no such curve, though single readings can be large or run the other way. The full list was thinned out, with actives kept by preference. Some structures have more than one record in an assay (separate samples or runs), and their calls can disagree.

biological target: DNA repair nuclease/redox regulator APEX1 (Homo sapiens) (UniProt P27695); assay: qHTS Assay for Inhibitors of the Human Apurinic/apyrimidinic Endonuclease 1 (APE1); details: recombinant APE1, TAMRA/BHQ-2 abasic DNA cleavage fluorescence; activity change, negative = inhibition: at 65.8 µM (top of the series); also: nearly all actives have a fitted effect of over 55% in size;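 as to activity change, negative = inhibition: plate controls were vehicle for no effect and reference inhibitor for full effect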
Sequence (P27695 whole entry, looked up): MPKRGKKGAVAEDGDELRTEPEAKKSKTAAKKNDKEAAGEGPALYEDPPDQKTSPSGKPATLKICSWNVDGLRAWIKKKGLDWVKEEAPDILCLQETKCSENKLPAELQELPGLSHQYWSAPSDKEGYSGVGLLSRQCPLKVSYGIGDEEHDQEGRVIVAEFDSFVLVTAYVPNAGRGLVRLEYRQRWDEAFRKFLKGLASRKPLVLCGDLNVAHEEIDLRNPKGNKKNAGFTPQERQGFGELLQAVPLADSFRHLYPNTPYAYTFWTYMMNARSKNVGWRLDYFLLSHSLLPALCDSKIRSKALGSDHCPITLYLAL
Excerpt: The apurinic/apyrimidinic endonuclease APE1 is the primary mammalian enzyme responsible for the removal of abasic (or AP) sites in DNA and functions centrally in the base excision DNA repair (BER) pathway. […] Thus, targeting APE1 could improve the efficacy of current treatment paradigms by promoting selective sensitization or protection of diseased and normal cells, respectively.
Inhibition of APE1 activity was screened by utilizing double-stranded short substrate containing tetrahydrofuran (THF) abasic site labeled with rhodamine-type fluorophore (TAMRA) at the 5'-end and with non-fluorescent Black Hole Quencher-2 (BHQ-2) at the opposing 3'-end. An increase in the fluorescence intensity due to incision of the abasic site by APE1 was used to measure the enzyme activity.
NIH Chemical Genomics Center [NCGC]
NIH Molecular Libraries Probe Centers Network [MLPCN]
Assay Provider: David M. Wilson, III, National Institute on Aging, NIH
Three uL of enzyme solution (0.75 nM APE1 final concentration) was dispensed to 1536-well Greiner black solid bottom plates. […] The plates were incubated for 15 min at room temperature, and then 1 uL of substrate solution (50 nM final concentration of TAMRA/BHQ-2) was added to start the reaction. The plates were immediately transferred into ViewLux High-throughput CCD imager (Perkin-Elmer) in order to measure the reaction progress in kinetic mode (three reads every 60 seconds) using 525 nm excitation and 598 nm emission fluorescence protocol. The fluorescence intensity difference between the third and the first time points was used to compute reaction progress. Results were normalized to buffer only columns and NSC13755 positive controls and negative control DMSO treated wells.
Potency is read from the fitted curve at half-maximal effect.

Potency, inactive and 199 nM (active):
C=CCCN(Cc1ccccc1)S(=O)(=O)c1ccccc1Br

Potency, inactive:
Cc1ccc(CCC(=O)Nc2ncc(Cc3cc(Cl)ccc3Cl)s2)o1, CCC[C@@H]1C[C@@]1(CCC)C(NS(=O)(=O)c1cccc2cccnc12)c1ccc(Cl)cc1 (stereo partly specified), Nc1ncn(C2OC(CO)C(O)C2O)c(=O)n1 (stereo unspecified), CC1=C2[C@@H](O)[C@H]([C@@H](C)C(=O)NCCC(C)C)CC[C@@]2(C)C=CC1=O, C#CCOCCOCCOCCNc1nc(N2CCN(C(=O)[C@H](CCCCN)n3cc([C@@H](N)C(C)CC)nn3)CC2)nc(N2CCN(C(=O)[C@H](Cc3ccc(O)cc3)n3cc([C@@H](N)C(C)CC)nn3)CC2)n1 (stereo partly specified), C#CCOCCOCCOCCNc1nc(N2CCN(C(=O)[C@H](Cc3ccc(O)cc3)n3cc(C(N)CC(C)C)nn3)CC2)nc(N2CCN(C(=O)[C@H](CCC(=O)O)n3cc(C(N)[C@H](C)CC)nn3)CC2)n1 (stereo partly specified), C=CCOC(=O)NC(c1ccc(F)c(F)c1)C(C(=O)COC)C(=O)OC (stereo unspecified), CCCN1[C@H](C(=O)OC)C[C@@]2(O)[C@@H](O)[C@@H](O)[C@@H](O)C[C@@H]12, COc1c(O)c2c(=O)cc(OC)c3c4c(OC)cc(=O)c5c(O)c(OC)c6c(c(c1C[C@@](C)(O)[C@H]6C(C)=O)c23)c54, O=C1N/C(=C/c2cccn2-c2ccccc2)C(=O)N1c1cccc(Cl)c1, Cc1ccccc1NC(=O)CSC(=O)c1ccccc1, O=C(c1cccc(F)c1)N1CCC2(CCCN(Cc3ccncc3)C2)CC1, COC(=O)[C@@]1(Cc2ccc(F)cc2)[C@@H]2[C@@H](CC(=O)[C@H]2CC(=O)C(=O)N2CCCC2)CN1C(=O)c1ccccc1, CC(=O)OCC(=O)C1CCC2C3CCC4=CC(=O)CC[C@@]4(C)C3CC[C@]12C (stereo partly specified), Cc1ccc(-c2nn(CC(C)(C)C)c3ncnc(N)c23)cc1, CN1CCCC1CCO[C@@](C)(c1ccccc1)c1ccc(Cl)cc1 (stereo partly specified), CCOc1cc(/C=N/NC(=O)CN2CCCCC2)ccc1O, Cn1c(SCC(=O)N/N=C/c2ccc(O)c(O)c2)nc2ccccc21, N#Cc1cccc(-c2ccc3ncnc(NCc4cccs4)c3c2)c1, COc1ccc(-c2oc3cc(OC)ccc3c2C(=O)c2ccc(C#N)cc2)cc1, CN1[C@H]2CC(OC(=O)[C@@H](CO)c3ccccc3)C[C@H]1[C@H]1O[C@H]12 (stereo partly specified), COC(=O)[C@@]1(Cc2ccccc2)[C@H]2c3cc(C(=O)N4CCCC4)n(Cc4ccc(C)o4)c3C[C@H]2CN1C(=O)c1ccccc1, CC(C)C(N)C(=O)OCCOCn1cnc2c(=O)[nH]c(N)nc21 (stereo unspecified), C[C@@H]1O[C@@H](OC[C@H]2O[C@@H](Oc3cc(O)c4c(c3)O[C@H](c3ccc(O)c(O)c3)CC4=O)[C@H](O)[C@@H](O)[C@@H]2O)[C@H](O)[C@H](O)[C@H]1O, C=CCCN(C(Cc1ccccc1)C(=O)OC)S(=O)(=O)c1cc(Br)ccc1Br (stereo unspecified), C=CC(COCc1ccccc1)N(Cc1ccccc1)S(=O)(=O)c1ccccc1Br (stereo unspecified), COC(=O)[C@@]1(Cc2ccccc2)[C@H]2c3cc(C(=O)N(C)C)n(CCSCCO)c3C[C@H]2CN1C(=O)c1ccccc1, CC(C)=CCC[C@]1(C)[C@@H](CC=C(C)C)C[C@@]2(CC=C(C)C)C(=O)[C@]1(C(=O)C(C)C)C(=O)C(CC=C(C)C)=C2O, CC(=O)CC(C)C, O=C(c1cc(-c2ccco2)nc2ccccc12)N(Cc1nnc(-c2ccc(Cl)cc2)o1)C1CC1, CC1CCCN(C(=O)c2cc(-c3ccco3)nc3ccccc23)C1 (stereo unspecified), Cc1ccc(Br)cc1, CC(N)(C(=O)O)c1ccc(-c2nn[nH]n2)cc1 (stereo unspecified), COCCNc1ncnc2ccc(-c3cccnc3)cc12, CCCCCCCC[C@@H](O)/C=C/C=C/C=C\[C@@H](O)CCCC(=O)O, O=C(c1ccncc1)N1CCC2(CCN(Cc3cc(C(F)(F)F)cc(C(F)(F)F)c3)CC2)CC1, CC1(C)C=CC(=O)[C@]2(C)C1CC(=O)[C@]1(C)C2CC[C@@]2(C)C(c3ccoc3)OC(=O)C3OC321 (stereo partly specified)

Potency, active:
Nc1ccc2nc3c(=O)[nH]c(=S)[nH]c3nc2c1 0.501 µM, O=c1ccc2c(-c3ccccc3S(=O)(=O)O)c3ccc(O)c(O)c3oc-2c1O 0.0947 µM, O=c1c(O)c(Br)ccc2c(Br)c(O)c(O)c(O)c12 1.12 µM, Cc1nccn1CC(=O)N/N=C/c1ccc(O)c(O)c1 25.1 µM, Cc1ccccc1NC(=O)CN1C(=O)N/C(=C\c2cccn2-c2cccc(C(=O)O)c2)C1=O 3.16 µM, Cc1cc(C)c2nc(-c3ccco3)cc(C(=O)O)c2c1 7.08 µM, C#CCOCCOCCOCCNc1nc(N2CCN(C(=O)C(Cc3ccc(O)cc3)n3cc(C(N)CC(C)C)nn3)CC2)nc(N2CCN(C(=O)C(Cc3ccc(O)cc3)n3cc(C(N)C(C)CC)nn3)CC2)n1 (stereo unspecified) 31.6 µM, Cc1ccc(Cc2cnc(N)s2)o1 28.2 µM

Activity change, negative = inhibition, inactive:
CC(=O)OCC1OC(C#CCCCc2ccccc2)C=CC1OC(C)=O (stereo unspecified) 10.7% [at 12.4 µM] and -3.91% [at 12.4 µM], COC(=O)C1=C(C)N(Cc2ccccc2)C2=C3C(=O)N(c4ccccc4)C(=O)C3[C@@](O)(C(=O)OC)C(=O)N2C1c1ccccc1 (stereo partly specified) -8.1% [at 12.4 µM] and -10.6% [at 12.4 µM], C#CCC(C(=O)OC)(C(=O)OC)C(C[N+](=O)[O-])c1ccccc1 (stereo unspecified) 1.76% [at 12.4 µM], CC(C)CN1CCc2nc(-c3ccccc3)c3c(c2C1)COC(C)C3 (stereo unspecified) 8.68% [at 12.4 µM], COC(=O)C1=C(C(=O)OC)[C@@H]2N(C)c3ccccc3[C@@]23C[C@@H](C(=O)OC)N(S(=O)(=O)c2cccs2)C3=N1 -14.4% [at 12.4 µM]
